Measured values as given in PubChem BioAssay AID1310 (The Scripps Research Institute Molecular Screening Center, 2008).
The other results are listed elsewhere or left out. Active and inactive are the calls of the source.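 Rule for the calls: active = inhibition above the mean of solvent-only control wells plus 3 SD, set per campaign (cut at about 25% in these data); inactive = the rest.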

Test: STAT3 reporter inhibition by STAT1 hits, counter-screen for STAT1 inhibitor project, U3A cells, luciferase, luminescence, triplicate (AID 1310);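 note: 0% = IL-6 plus DMSO and 100% = IL-6 plus nifuroxazide control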
Conditions: IL-6 STAT3 luciferase reporter, at 5.7 µM, stronger effect = higher value, cells lacking STAT1

| SMILES | inhibition |
| --- | --- |
| COc1ccc(C2CC(c3cccs3)=NN2c2nc(C)c(C(C)=O)s2)cc1OC (stereo not given) | 13.4% (inactive) |
| O=C(CCl)N(Cc1cccc([N+](=O)[O-])c1)c1cccc(Cl)c1 | 47% (active) |
| COc1ccc(C(=O)Nc2ccccc2C(=O)N/N=C/c2ccccc2OC)cc1 | -7.2% (inactive) |
| C[C@@H]1C[C@@H]2O[C@H]2/C=C\C=C\C(=O)Cc2c(Cl)c(O)cc(O)c2C(=O)O1 | 70% (active) |
| CCOC(=O)C(=CNc1cccc(C)n1)C(=O)OCC | 9.3% (inactive) |
| COC(=O)C1=CN(Cc2ccc(OC)c(OC)c2)C=C(C(=O)OC)C1c1cccs1 | -3.35% (inactive) |
| CCOC(=O)N1CCN(C(=O)CSc2nnc(-c3c[nH]c4ccccc34)n2CCOC)CC1 | -4.2% (inactive) |
| Cc1ccc(C2=Nc3c(ccc4ccccc34)C(c3ccncc3)=NN2)cc1 | -38.9% (inactive) |
| CCOC(=O)N1CCN(C(=O)C2CCN(c3ncnc4c3sc3cccc(F)c34)CC2)CC1 | 4.65% (inactive) |
| NS(=O)(=O)c1cccc(NC(=O)CSc2nc3ccccc3n2-c2ccccc2)c1 | -2.95% (inactive) |
